Measured values: the supplement of paper PMC10338343
± gives the standard deviation.

These sequences were tested on MILI (PIWIL2) piRISC loaded with piRNA #1 (26 nt) (assay: pre-steady-state target cleavage rate (min^-1); guide: piRNA #1 5'p-UGAGGUAGUAGGUUGUAUAGUAUCCA; MIWI and MILI are mouse PIWI proteins and EfPiwi is from a freshwater sponge; tags in brackets are library labels; higher = faster piRNA-guided slicing of the target). Conditions: auxiliary factor: 500 nM mouse GTSF1.
Procedure: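 Cleave-'n-Seq: a library of target RNAs (target site embedded in constant flanks, ACAGCATTCCGCGTTAGTGATATCCG... 5' flank; DNA-blocked outside the site) at 0.1 nM was incubated with 1 nM active mouse MILI or MIWI piRISC (synthetic 5'-monophosphorylated piRNA guide) with or without 500 nM mouse GTSF1 at 33 °C for 1 min to 16 h. Uncleaved targets were sequenced and normalised to non-target controls, and the pooled three trials were fitted to a burst-and-steady-state model to give the pre-steady-state cleavage rate (min^-1; k3 is constrained to at most 1e-4). Sequence is the target site only; target names encode pairing extent (gX:gY) and contiguous / 1-mismatch / 2-mismatch / bulge geometry. Fits with R² ≤ 0 are excluded.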

Row | Sequence | pre-steady-state target cleavage rate
1 | GGAGACCAUACUAUACAACCUACUACGUCA | 0.116 ± 0.017
2 | GGAGUGGAAACUAAACAACCUACUACCUCA | 0.201 ± 0.02
3 | GGAGACCUAUCUAUACAUGCUACUACCUCA | 0.0973 ± 0.012
4 | GGAGACGAUUCUUUACAACCUACUACCUCA | 0.152 ± 0.011
5 | GGAGUGGAUCCUAUACAACCUACUACCUCA | 0.156 ± 0.027
6 | GGAGACCUAUCUUUACAACCUACUACCUCA | 0.063 ± 0.0089
7 | GGAGACCUAUCUAUGCAACCUACUACCUCA | 0.122 ± 0.014
8 | GGAGACCAUACUAUACAUGCUACUACCUCA | 0.0704 ± 0.01
9 | GGAGACGAUAGUAUACAUCCUACUACCUCA | 0.232 ± 0.016
10 | GGAGUGGAUAUUAUACAACCUACUACCUCA | 0.178 ± 0.0094
11 | GGAGACGAUACUAUACUACCUACUACCACA | 0.209 ± 0.016
12 | GGAGACCUAUCUUAUACAACCUACUACCUCA | 0.145 ± 0.031
13 | GGAGACCUAUCUAUACAAGGAUGAUGGAGA [g13:g20:cont:t1A] | < 0.0001
14 | GGAGUGGAUAGUAAACAACCUACUACCUCA | 0.0879 ± 0.0084
15 | GGAGACCUAUGAAUACAACCUACUACCUUCA | 0.00676 ± 0.0021
16 | GGAGACGAUACUAUACGACCUACUACCUCA | 0.0963 ± 0.012
17 | GGAGACCUAUGAUAUGUACGUACUACCUGA | < 0.0001
18 | GGAGACCUAACUAUACAACCUACUACCAGA | 0.124 ± 0.035
19 | GGAGACCUUGACUAUACAACCUACUACCUCA | 0.163 ± 0.022
20 | GGAGACGAAACUAUACAACCUUCUACCUCA | 0.00739 ± 0.0047

Row | Sequence | pre-steady-state target cleavage rate
21 | GGAGACCUUACUAGACAACCUACUACCUCA | 0.155 ± 0.015
22 | GGAGACCUUACUAUAGCAACCUACUACCUCA | 0.127 ± 0.012
23 | GGAGUGGAUACUAUACAACCUACUACCCCA | 0.0956 ± 0.016
24 | GGAGAGGAUACUAUACUACCUACUACCUCA | 0.173 ± 0.011
25 | GGAGACGAUACUAUACUUGCUACUACCUCA | 0.0658 ± 0.0062
26 | GGAGUGGAUACUAUACAACCUACUCCCUCA | 0.0191 ± 0.0045
27 | GGAGUGGAAACUAUACAACCUACUACCUGA | 0.105 ± 0.023
28 | GGAGACCUUAUAUACAACCUACUACCUCA | 0.0314 ± 0.0072
29 | GGAGACCUAUGAUAUGUACCUACACCUCA | < 0.0001
30 | GGAGACCUAUGAUUACAACCUACGACCUCA | 0.00452 ± 0.0036
31 | GGAGACCUAUCUAAACAACCUAGUACCUCA | 0.0109 ± 0.0036
32 | GGAGACCUUAGUAAACAACCUACUACCUCA | 0.0245 ± 0.0059
33 | GGAGACCUAACUAUACAUCCUACUUCCUCA | 0.14 ± 0.044
34 | GGAGACCAUAGUAUACUACCUACUACCUCA | 0.131 ± 0.013
35 | GGAGACCUAUGAUAUGAACCUACUACGCUCA | < 0.0001
36 | GGAGACCUAUGUAUACAACCUACGUACCUCA | 0.0295 ± 0.0083
37 | GGAGACCUAUGAUAACAACCUACUUACCUCA | 0.00599 ± 0.0021
38 | GGAGAGGAUACUAUACAACGUACUACGUCA | 0.0115 ± 0.0029
39 | GGAGAGGAUUCUAUACAACCUUCUACCUCA | 0.00976 ± 0.0032
40 | GGAGACCUUACUAUUCAAGCUACUACCUCA | 0.235 ± 0.013
